Screening data as filed in PubChem.
Compounds with a hit are over-represented: about 4.6% of the library has one in this group of screens.
D1 agonist – agonists of human D1 dopamine receptor; activation, % at 2 µM; P21728; HEK293 T-REx D1 cells, calcium flux, agonist mode; 360,000 compounds, 1% hits; further: 0% is about no effect
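Agonism was scored from calcium flux recorded over 180 s (1 read/s) after pintool compound addition, following a 10-cycle baseline. Cells were inducible force-coupled HEK293 TREx D1, plated overnight at 30 C and loaded with no-wash calcium dye.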
D1 antagonist – human D1 dopamine receptor antagonism | HEK293 TREx D1 cells, calcium flux, dopamine EC80; stronger effect = lower value | activity change, negative = inhibition, % at 10 µM | 360,000 compounds, 3.2% hits | P21728; in the data active means activity change below about -30%; further: on the % scale 0 is the no-effect control and ±100 the full control effect
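Compound effects on dopamine-evoked calcium signalling were measured in tetracycline-induced HEK293 Trex D1 cells. Dopamine at EC80 followed a 180 s compound pre-read, and fluorescence was tracked kinetically for 180 s more.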
TRHR enhancer – allosteric enhancers of human TRH receptor | P34981 | TRHR cells, fluo-8 calcium fluorescence, EC20 TRH enhancement | enhancement, % at 2 µM | 360,000 compounds, 0.66% hits | AID 493056; in the data active means enhancement above about 30%; further: 0% is about no effect
Target sequence (P34981 whole entry, looked up): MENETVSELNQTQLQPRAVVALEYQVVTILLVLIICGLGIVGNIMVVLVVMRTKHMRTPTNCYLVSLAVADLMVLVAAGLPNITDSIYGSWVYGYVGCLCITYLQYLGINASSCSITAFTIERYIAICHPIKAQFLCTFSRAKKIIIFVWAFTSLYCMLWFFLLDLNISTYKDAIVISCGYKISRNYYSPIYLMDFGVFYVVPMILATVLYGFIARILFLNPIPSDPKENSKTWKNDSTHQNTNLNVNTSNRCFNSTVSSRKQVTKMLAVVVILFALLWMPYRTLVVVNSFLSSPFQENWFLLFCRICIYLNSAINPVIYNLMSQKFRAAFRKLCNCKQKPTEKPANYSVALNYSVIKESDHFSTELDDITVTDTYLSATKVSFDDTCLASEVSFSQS
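Enhancer read-out: after compound pinning and an initial kinetic agonist-mode read, an EC20 of TRH (10 nM final) was injected and fluo-8 calcium signal (Ex 480/Em 530) followed at 1 s/cycle for 100 cycles in TRHR-expressing cells.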
D1 PAM – enhances dopamine response at the human D1 receptor; P21728; HEK293 TREx D1 cells, calcium flux, dopamine EC20 potentiation; potentiation, % at 10 µM; 360,000 compounds, 0.036% hits; AID 504651; in the data active means potentiation above about 30%; further: 0% is about no effect
TRHR ag – agonists of human TRH receptor | 360,000 compounds, 0.18% hits | AID 493084 | TRHR cells, calcium flux fluo-8, FDSS agonist mode | P34981 | activation, % at 2 µM; further: 0% is about no effect
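TRHR-expressing cells loaded with fluo-8 calcium dye; 23 nL library compound pin-transferred, kinetic FDSS fluorescence (Ex 480/Em 530) recorded about 180 s for agonist-induced calcium release, before a 10 nM TRH EC20 addition for potentiator mode.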
* hit, by the source's call; x = not tested or not shown; ! = a repeat was not active. Unless noted, no stated cut-off is given here; in the data, active means activation above about 30%; inactive means the rest.

SMILES	D1 agonist	D1 antagonist	TRHR enhancer	D1 PAM	TRHR ag
CN(c1ccc(OCC(=O)OCC(=O)Nc2ccc(F)cc2)cc1)S(=O)(=O)c1ccc(Cl)cc1	9	-56*	-6	-5	0
Cc1ccc(S(=O)(=O)N(C)CC(=O)NCC(c2ccco2)N(C)C)cc1 (stereo unspecified)	10	33	-4	x	0
CCCCNC(=O)c1cc2n(n1)CCCN(Cc1ccc(C)cc1)C2=O	2	6	-8	0	0
OCCN1CCN(CC/C=C2/c3ccccc3Sc3ccc(C(F)(F)F)cc32)CC1	23	-88*	2	-3	-1
Cc1ccccc1-c1nc(CS(=O)(=O)CC(=O)N2CCCCC2)c(C)o1	8	-1	33*	-4	0
Cc1ccc(OCCNC(=O)c2ccccc2SCC(=O)N2CCCC2)cc1	0	-2	1	-2	-1
COc1ccc(NC(=O)CCN2CCN(c3cccc(Cl)c3)CC2)cc1	36*	8	-3	-2	2
c1ccc(N2CCN(c3nc(NCc4ccco4)c4ccccc4n3)CC2)cc1	1	-78*	3	-16	0
COc1ccc(NC(=O)c2cc3c(s2)-c2c(C)cccc2OC3)cc1Cl	1	-11	50*	-4	1
COc1ccccc1NC(=O)c1cc(Br)ccc1Cl	0	-35*	-2	-1	0
CC(C)Cn1c(N)c(C(=O)CSc2ccc3c(c2)OCCO3)c(=O)n(C)c1=O	24	-33*	1	-7	1
COc1ccc(C(C)NC(=O)C2CCCO2)cc1OC (stereo unspecified)	2	8	1	2	0
COc1ccc(OC)c(NC(=O)c2nc(S(=O)(=O)Cc3ccc(F)cc3)ncc2Cl)c1	4	-35*	-4	1	-1
N#Cc1c(N)n(CCc2ccc(F)cc2)c2nc3ccccc3nc12	0	-18	2	-8	0
CCOc1ccc(CNC(=O)CSc2nnc(C)c3c(C)n(-c4ccc(Cl)cc4)nc23)cc1	2	7	-3	1	0
CC(C)c1ccc(NC(=O)Cn2cc(S(=O)(=O)Cc3cccc(Cl)c3)c3ccccc32)cc1	2	3	11	3	1
Oc1ccc(Br)cc1C1C=C(c2ccc3c(c2)OCO3)NC(c2ccc(F)c(Br)c2)N1 (stereo unspecified)	19	-24	-3	-3	2
O=C(CSc1n[nH]c(-c2ccccc2Br)n1)NCCN1C(=O)CSC1=O	0	-18	21	6	0
CCCOC(=O)c1c(NC(=O)C2c3ccccc3Oc3ccccc32)sc2c1CCCC2	0	-4	-6	-5	0
CCc1ccc(S(=O)(=O)c2nnn3c2nc(NC2CCCCCC2)c2sccc23)cc1	4	2	-6	2	0
CCOc1ccc(NC(=O)Cn2c(=O)n(CCCC(=O)NCCc3ccc(Cl)cc3)c(=O)c3ccccc32)cc1	0	12	2	-1	0
CCNc1ccc(C(=O)OCC(=O)NCc2ccccc2Cl)cc1[N+](=O)[O-]	2	-88*	5	-1	0
C=CCC1=C/C(=C\c2c(N)n3nc(CC(=O)N4CCCC4)sc3nc2=O)C=C(OC)C1=O	109*	3	7	4	187*
COc1cc(/C=C(\C#N)c2nc3ccccc3o2)ccc1O	332*	-5	6	5	78*
CCc1cccc(NC(=O)CCCSc2nc3ccccc3[nH]2)c1	13	-36*	-8	-6	-2
SMILES	D1 agonist	D1 antagonist	TRHR enhancer	D1 PAM	TRHR ag
CCCCNC(=O)c1cccc(-n2cnc3cccnc32)c1C	0	1	-2	-1	0
CSc1ccc(C2C(C(=O)c3ccco3)=C(O)C(=O)N2c2nnc(SC)s2)cc1 (stereo unspecified)	31*	-11	7	0	18
C(=C\c1ccco1)/C1=NN(c2ccccc2)C(c2ccco2)C1 (stereo unspecified)	45*	7	-2	-8	10
NS(=O)(=O)c1ccc(Nc2nc(-c3ccc4ccccc4c3)cs2)cc1	7	-10	2	-4	1
CN(c1ccc(OCC(=O)OCC(=O)Nc2ccccc2)cc1)S(=O)(=O)c1cccs1	21	-47*	6	-5	-2
CCCOC(=O)c1ccc(NC(=O)/C=C/c2cccs2)cc1	8	-43*	-3	-2	3
O=C(NCCCN1CCN(c2ccc(F)cc2)CC1)Nc1ccc(Cl)cc1	69*	-77*	-5	-2	2
